Results on 64 molecules are retold here after PubChem BioAssay AID1460 (National Center for Advancing Translational Sciences (NCATS), 2008).

Among all 270,000 compounds or so, about 5,800 (2.1%) were called active. Where a call stands in place of a potency, no number is given. Another 16% or so got no clear call; they are omitted. Calls follow the shape of the dose curve; as a rule, active = well fitted inhibition curve with a large enough effect; inconclusive = small, poorly fitted or top-dose-only effect; inactive = flat fitted curve, though single readings scatter. Only a selection was taken, and actives are over-represented in it overall.
Potency is read from the fitted curve at half-maximal effect.

Sequence of Microtubule-associated protein tau (Homo sapiens) (P10636 561-689 P618L limits assumed): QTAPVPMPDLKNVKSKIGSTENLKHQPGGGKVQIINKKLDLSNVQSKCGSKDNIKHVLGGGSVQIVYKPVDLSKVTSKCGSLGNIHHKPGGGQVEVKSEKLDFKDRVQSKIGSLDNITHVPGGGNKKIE

The test has as its target Microtubule-associated protein tau (Homo sapiens) (UniProt P10636). Nature of the test: qHTS for Inhibitors of Tau Fibril Formation, Thioflavin T Binding. Also: nearly all actives have a fitted effect of over 55% in size. The conditions noted are these: recombinant tau K18 P301L (four-repeat tau fragment), heparin-induced fibrillization, ThT fluorescence; series mostly up to 57.4 µM. The gist of the method:
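Heparin-induced (20 uM) aggregation of recombinant human K18 P301L tau, 15 uM unlabeled with 0.24 uM labeled, pH 7 acetate buffer, 6 hr at 37 C with compound. Fibrils quantified by 30 uM ThT fluorescence after 1 hr ambient incubation.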
As for `COc1ccccc1-c1nc(SC)n[nH]1`, the Potency entry is “inactive”. On the same count and under the same terms, in the case of `Cc1nn(CC(=O)N/N=C/c2ccc(F)cc2)c(C)c1[N+](=O)[O-]` it was “inactive”; in that of `CCc1cccc(NC(=O)Cn2nc(CC)n3c(cc4cc(C)ccc43)c2=O)c1`, “inactive”; in that of `Nc1[nH][nH]c(=O)c1N=Nc1ccc2c(c1)OCO2`, 11.2 µM (active). The same measure, in the same setting: in the case of `CCOc1ccc(NC(=O)c2cc(S(=O)(=O)N3CCCC3)c[nH]2)cc1` it was “inactive”; in that of `Cc1noc(/C=C/N(C)C)c1S(=O)(=O)N1CCCC(C(=O)Nc2cccc(F)c2)C1` (centres undefined), “inactive”. Still for that read-out and setting: to `COc1ccc(N(C(=O)c2cccnc2)S(=O)(=O)c2ccc3c(c2)n(C)c(=O)n3C)cc1` belongs “inactive”. Turning to `Cc1cc(-c2n[nH]c(=S)n2/N=C/c2ccco2)n[nH]1`, the Potency entry is “inactive”. The same measure, in the same setting: in the case of `Cc1ccc(Cl)cc1N1CCN(S(=O)(=O)c2cc3[nH]c(=O)c(=O)[nH]c3cc2C)CC1` it was “inactive”; in that of `Cc1noc(/C=C/N(C)C)c1S(=O)(=O)N1CCCC(C(=O)NCc2ccco2)C1` (centres undefined), 28.2 µM (active); in that of `Cc1ccc(Cl)cc1N(C)C(=O)C1CCCN(c2ncnc3onc(-c4ccc(F)cc4)c23)C1` (centres undefined), “inactive”. The same measure, in the same setting: to `Cc1ccc(NC(=O)C2CCN(S(=O)(=O)c3cc(-c4noc(C)n4)ccc3C)CC2)c(C)c1` belongs “inactive”; to `Cc1cc(C)c2sc(NC(=O)c3ccc(S(=O)(=O)N4CCCC4)cc3)nc2c1`, “inactive”. `O=C(Nc1ccccc1Br)c1cc(CN2CCCC2)on1`: the Potency entry is “inactive”. Same read-out and setting: to `COc1ccc(-c2nnc(SCC(=O)Nc3ccccc3C)o2)cc1OC` belongs “inactive”; to `Cc1ccc(/C=N/NC(=O)CSc2ccccn2)o1`, “inactive”. For `CCN1C(=O)/C(=C\N2CCN(c3ccccc3)CC2)SC1=S`, the Potency result is “inactive”. As for `O=C(Cn1cnc2c(oc3ccccc32)c1=O)Nc1ccc(OC(F)(F)F)cc1`, the Potency entry is “inactive”. On the same count and under the same terms, in the case of `CCCCNC(=S)NNC(=O)c1cc(C)on1` it was “inactive”; in that of `O=S(=O)(c1ccc(Br)cc1)c1nnn2c1nc(N1CCOCC1)c1sccc12`, “inactive”. On to `Cc1cc(NC(=O)c2ccc(-c3ccc(Cl)cc3)o2)cc(-c2nc3ncccc3o2)c1O`, for which the Potency result is “inactive”. As to `CC[C@@H]1Cc2cc(O)ccc2C2=C1c1ccc(O)cc1C[C@H]2CC`, the Potency was 17.8 µM (active). The same measure, in the same setting: in the case of `CC(=O)c1cc(C#N)c(SCC(=O)Nc2nccs2)nc1C` it was 7.08 µM (active); in that of `CC(=O)N/C(=C/c1ccc(Cl)cc1)C(=O)NCCc1c[nH]c2ccccc12`, “inactive”; in that of `COc1ccc(NC(=O)c2cc3cc(C)ccc3n2C)cc1`, “inactive”. On the same count and under the same terms, in the case of `COc1ccc(Cl)cc1NC(=O)C(C)Sc1nc2c(c(=O)[nH]1)CCCC2` (centres undefined) it was “inactive”; in that of `CC(C)(C)c1nnc(NC(=O)C2c3ccccc3Oc3ccccc32)s1`, 22.4 µM (active). The same measure, in the same setting: in the case of `COc1ccc(S(=O)(=O)NCC(c2ccc(N(C)C)cc2)N2CCCC2)cc1` (centres undefined) it was “inactive”; in that of `CCOc1cccc(NC(=O)c2ccc(F)c(S(=O)(=O)N(CC)c3cccc(C)c3)c2)c1`, “inactive”; in that of `O=C(Nc1ccon1)c1sc2ccccc2c1Cl`, “inactive”. On to `O=[N+]([O-])c1ccc(N/N=C/c2ccccc2)cc1`, for which the Potency was 3.55 µM (active).

`Oc1ccc(/C=N/NC2=NCCCCC2)c(O)c1`: the Potency result was “inactive”. Still for that read-out and setting: in the case of `COc1cc(=O)[nH]c(=O)n1C(=O)Cc1ccccc1` it was “inactive”. Same read-out and setting: in the case of `COc1ccc(CCNC(=O)c2cc3cccc4c3n2CC(C)S4)c(OC)c1OC` (centres undefined) it was “inactive”; in that of `Cc1cccc(N=C2NC(=O)/C(=C/c3cn(C)c4ccccc34)S2)c1`, 11.2 µM (active).

Turning to `Cc1ccccc1CCNC(=O)C1CCN(c2nc3ccccc3nc2C(F)(F)F)CC1`, the Potency entry is “inactive”.

Consider `S=C(c1ccc(-c2ccccc2)o1)N1CCCCC1`, for which the Potency is 15.8 µM (active). The same measure, in the same setting: to `Cc1c(CNC(C)c2ccccc2)c(C(=O)O)c(C)n1Cc1c(F)cccc1Cl` (centres undefined) belongs “inactive”; to `COC(=O)c1cc2occc2n1Cc1nc(-c2ccc(C)cc2)oc1C`, “inactive”. Same read-out and setting: to `Nc1nc(SCc2ccccc2Cl)n[nH]1` belongs “inactive”. Same read-out and setting: in the case of `CCOC(=O)c1sc(=S)n(-c2cccc(OC)c2)c1N` it was “inactive”; in that of `CC(=O)c1ccc(NC(=O)CSc2c(C(C)C)cnc3c2c(=O)n(C)c(=O)n3C)cc1`, “inactive”. Consider `O=C(Nc1ccc(Br)cc1)c1ccc(Br)c(S(=O)(=O)NCc2ccccc2)c1`, for which the Potency result is “inactive”. Same read-out and setting: in the case of `Cc1ccc(NS(=O)(=O)c2ccc(N/N=C/c3ccccc3OCC(=O)O)c([N+](=O)[O-])c2)c(C)c1` it was 12.6 µM (active).

On to `O=C(Nc1ccc(F)cc1F)c1ccc2c(=O)n3c(nc2c1)CCCCC3`, for which the Potency entry is “inactive”. Still for that read-out and setting: in the case of `Cc1ccc(Cn2c(=O)n(Cc3nc(-c4ccccc4)no3)c(=O)c3cc4c(cc32)OCO4)cc1` it was “inactive”; in that of `Cc1nn(C)c2c1c(C(F)(F)F)cc(=O)n2C(C)C(=O)NCc1ccc(Cl)cc1` (centres undefined), “inactive”. On the same count and under the same terms, to `CCc1cccc(C)c1NS(=O)(=O)c1ccc(-c2cc(C)no2)s1` belongs “inactive”. Still for that read-out and setting: in the case of `O=C(CSc1nc2c(c(=O)[nH]1)CN(Cc1ccc3c(c1)OCO3)CC2)Nc1cc(F)ccc1F` it was “inactive”; in that of `CC1(C)CC(=O)c2ccc(O)cc2O1`, “inactive”; in that of `O=[N+]([O-])c1cc(S(=O)(=O)Nc2cccc(Cl)c2)ccc1N=Nc1c(O)[nH]c2ccccc12`, 10 µM (active).

For the molecule `Cc1ccc(Nc2nnc(SCc3ccccc3)s2)cc1`, the Potency result was “inactive”. Still for that read-out and setting: in the case of `CC1=Nc2cc(C(=O)NCc3ccc(C)cc3)ccc2Sc2ccc(Cl)cc21` it was “inactive”.

`C=CC[n+]1c(-c2ccc(C)cc2)csc1NNC(=O)Nc1ccccc1`: the Potency is 15.8 µM (active).

As for `COc1ccccc1CNC(=O)Cn1nc(C)c2nn(-c3ccc(Cl)cc3)c(C)c2c1=O`, the Potency entry was “inactive”. In the case of `CCCCc1nnc(NC(=O)CSc2nc(C)cc(=O)[nH]2)s1`, the Potency result was “inactive”. Same read-out and setting: in the case of `COc1ccc(CCNC(=O)c2nn(C)c3c2CSc2ccccc2-3)cc1OC` it was “inactive”; in that of `CC(=O)c1cc2c(cc1N)OCO2`, “inactive”.

As to `COc1cc(/C=N\NC(=O)CNC(=O)c2cccc([N+](=O)[O-])c2)ccc1O`, the Potency result was “inactive”. Still for that read-out and setting: to `Cc1ccc(CCNC(=O)c2ccc(CNS(=O)(=O)c3ccc(C)cc3)cc2)cc1` belongs “inactive”; to `O=[N+]([O-])c1c(NCCO)cc(Sc2nc3ccccc3s2)c2nonc12`, 12.6 µM (active). As for `O=C(COc1ccccc1F)Nc1ccc(C(=O)OCc2cc(=O)n3nc(C4CC4)sc3n2)cc1`, the Potency result was “inactive”. Regarding `COC(=O)CCCC1=CC2=CC(=O)C(C)(OC(=O)c3cccs3)C(=O)C2=CN1c1ccc(CO)cc1` (centres undefined), the activity, negative = inhibition was -2.21% [at 11.5 µM] (inactive).

As for `Cc1ccc(CN2CCC(CNC(=O)c3cnn(-c4ccc(C)cc4)c3C3CCN(C(=O)OC(C)(C)C)CC3)CC2)cc1`, the Potency entry was “inactive”.
